# Assay results reported in the supplement of paper PMC13380429.
# Tests used:
# [1] = tested on: Vero E6 infected with SARS-CoV-2; assay: morphology score (similarity to uninfected cells); higher = more like uninfected cells; details: 24 h
# [2] = tested on: Vero E6 infected with SARS-CoV-2; assay: SARS-CoV-2 infection rate relative to infected DMSO; higher = more infection, active = 60 or less; details: 24 h
SMILES,morphology score [1],SARS-CoV-2 infection rate [2]
O=C(NOCC(O)CO)c1cc(Br)c(F)c(F)c1Nc1ccc(I)cc1F (stereo not drawn) (0.833333 µM),-0.0489,112% (inactive)
CO/N=C1/C[C@@H](C(=O)NC[C@@H](O)c2ccccc2)N(C(=O)c2ccc(-c3ccccc3C)cc2)C1 [OT-R-antagonist-1] (10 µM),0.118,98.5% (inactive)
CCOc1nc2cccc(C(=O)O)c2n1Cc1ccc(-c2ccccc2-c2nnn[nH]2)cc1 [candesartan] (10 µM),0.175,105% (inactive)
C#C[C@]1(O)CC[C@H]2[C@@H]3CCC4=CC(=O)CC[C@@H]4[C@H]3CC[C@@]21CC [norgestrel] (10 µM),0.191,102% (inactive)
CN(C)C(=O)Oc1cc(OC(=O)N(C)C)cc(C(O)CNC(C)(C)C)c1 (stereo not drawn) [bambuterol] (10 µM),-0.145,114% (inactive)
CCNC(=O)CCC/C=C\C[C@@H]1[C@@H](/C=C/[C@@H](O)CCc2ccccc2)[C@H](O)C[C@@H]1O [bimatoprost] (10 µM),0.0397,103% (inactive)
COc1cc2c(NC3CCN(C)CC3)nc(N3CCCN(C)CC3)nc2cc1OCCCN(C)C (10 µM),0.124,116% (inactive)
Nc1nc(=O)n([C@@H]2O[C@H](CO)[C@@H](O)[C@@H]2F)cc1I [fiacitabine] (10 µM),-0.0647,111% (inactive)
O=C1NS(=O)(=O)c2ccccc21 [saccharin] (10 µM),-0.085,106% (inactive)
O=c1[nH]cnc2c1cnn2[C@@H]1O[C@H](CO)[C@@H](O)[C@H]1O [allopurinol-riboside] (10 µM),0.0253,109% (inactive)
CN=c1nc(-c2ccccc2)n(-c2ccccc2)s1 (10 µM),-0.0414,97.5% (inactive)
O=C(Nc1ccc([N+](=O)[O-])cc1O)Nc1ccccc1Br (0.833333 µM),0.0726,103% (inactive)
COc1cc2c(cc1OC)[C@@H]1Cc3ccc(OC)c(OC)c3CN1CC2 [rotundine] (10 µM),0.0444,110% (inactive)
COc1cc2c(c(OC)c1OC)-c1ccc(OC)c(=O)cc1[C@@H](NC(C)=O)CC2 [colchicine] (10 µM),-0.0542,96% (inactive)
c1ccc(NCc2ccc(CNc3ccccn3)cc2)nc1 (10 µM),-0.0443,102% (inactive)
O=C(O)/C=C(/CC(=O)O)C(=O)O [cis-aconitic-acid] (10 µM),-0.118,110% (inactive)
NC(=O)c1ccc(I)c([N+](=O)[O-])c1 [iniparib] (10 µM),0.0662,106% (inactive)
CN(N=O)C(=O)N[C@@H](C=O)[C@@H](O)[C@H](O)[C@H](O)CO [streptozotocin] (10 µM),0.0397,96% (inactive)
O=C(O)C1=C[C@@H](O)[C@@H](O)[C@H](O)C1 [shikimic-acid] (10 µM),0.0235,108% (inactive)
Cc1cc2c(s1)Nc1ccccc1N=C2N1CCN(C)CC1 [olanzapine] (10 µM),-0.0599,108% (inactive)
CC12CC3CC(C)(C1)CC(N)(C3)C2 [memantine] (10 µM),0.0122,110% (inactive)
CNS(=O)(=O)Nc1nccc(Cc2c(C)c3ccc(Oc4ncccn4)cc3oc2=O)c1F (0.833333 µM),-0.0748,113% (inactive)
O=C1NC(=O)/C(=C/c2ccc(-c3ccc(F)cc3O)o2)S1 (10 µM),0.146,108% (inactive)
CC(C)OC(=O)C1=CN(C(=O)c2ccc(F)c(F)c2)CC(C)(C)c2c1[nH]c1ccccc21 (10 µM),0.0521,100% (inactive)
CCN(CC)CC1CCCCN1CC(=O)N1c2ccccc2C(=O)Nc2cccnc21 (stereo not drawn) [otenzepad] (10 µM),0.171,94.5% (inactive)
CC1(c2ccccc2)OC(C(=O)O)=CC1=O (stereo not drawn) [acifran] (10 µM),0.119,102% (inactive)
Cc1nc(-c2ccc(OCC(C)C)c(C#N)c2)sc1C(=O)O [febuxostat] (10 µM),0.0407,118% (inactive)
C[C@@H]1COC(Nc2ccc3ncnc(Nc4ccc(OCc5nccs5)c(Cl)c4)c3c2)=N1 (10 µM),-0.156,97% (inactive)
O=c1oc(-c2ccc(C(F)(F)F)cc2)nn1Cc1cc(Cl)ccc1O (10 µM),0.593,39.5% (active)
